Results: PubChem BioAssay (Tox21)
Where “and” joins values, the source holds several entries; their conditions need not be identical. Equal entries are not always repeated. Inconclusive results are not listed. Calls of active or inactive are those of the source. Unless noted, calls follow the shape of the dose curve; as a rule, active = well fitted curve in the direction sought with a large enough effect in the repeat runs; inconclusive = weak or mixed curves; inactive = no such curve, though single readings can be large; an effect the other way counts as inactive or inconclusive.

Columns and labels:
[1] = qHTS assay to identify small molecule agonists of the peroxisome proliferator-activated receptor delta (PPARd) signaling pathway - cell viability counter screen (AID 743211); conditions: PPARd-bla HEK293H viability, CellTiter-Glo luminescence, 17 h; series mostly up to 62.6 µM; also: nearly all actives have a fitted effect of over 55% in size; also: potency is read from the fitted curve at half-maximal effect
Method in brief: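 Viability of GeneBLAzer PPARd UAS-bla HEK293H cells was assessed after 17 h compound incubation at 37C, using CellTiter-Glo reagent added after the reporter read and luminescence recorded 30 min later.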

[2] = target: Peroxisome proliferator-activated receptor delta (Homo sapiens) (UniProt Q03181); assay: qHTS assay to identify small molecule agonists of the peroxisome proliferator-activated receptor delta (PPARd) signaling pathway (AID 743212; calls by dose curve); conditions: HEK293H PPARd-UAS-bla, beta-lactamase FRET ratio, 17 h; series mostly up to 62.6 µM
Method in brief: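 GeneBLAzer UAS-bla HEK293H cells carrying a PPARδ construct were exposed to compounds at 37 °C. Beta-lactamase activity was read by FRET fluorescence after 2 h at room temperature with LiveBLAzer B/G substrate.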

[3] = qHTS assay to identify small molecule antagonists of the peroxisome proliferator-activated receptor delta (PPARd) signaling pathway - cell viability counter screen (AID 743213); conditions: PPARd-bla HEK293H viability, CellTiter-Glo luminescence, 17 h; series mostly up to 62 µM; also: nearly all actives have a fitted effect of over 50% in size; also: potency is read from the fitted curve at half-maximal effect
Method in brief: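 HEK293H PPARd UAS-bla cells, 5 h pre-incubation, compound + L165041 300 nM final, 17 h 37 C; B/G FRET substrate 2 h RT; then CellTiter-Glo 30 min RT, luminescence.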

[4] = target: Peroxisome proliferator-activated receptor delta (Homo sapiens) (UniProt Q03181); assay: qHTS assay to identify small molecule antagonists of the peroxisome proliferator-activated receptor delta (PPARd) signaling pathway (AID 743215; active = well fitted inhibition curve with a large enough effect in the signal ratio in the repeat runs, not every such curve was filed as active; the % refers to the signal ratio;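 also: cells stimulated with agonist L165041 at 300 nM final during compound exposure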; also: potency is read from the fitted curve at half-maximal effect); conditions: HEK293H PPARd-UAS-bla, beta-lactamase FRET ratio, antagonist, 17 h; series mostly up to 62 µM
Method in brief: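 Antagonist-mode beta-lactamase reporter screen: HEK293H cells with UAS-bla under PPARd control, stimulated by 300 nM L165041 (final) alongside test compound for 17 h at 37 C, then FRET fluorescence after 2 h substrate incubation.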

[5] = target: Bile acid receptor (Homo sapiens) (UniProt Q96RI1); assay: qHTS assay to identify small molecule antagonists of the farnesoid-X-receptor (FXR) signaling pathway (AID 743217; active = well fitted inhibition curve with a large enough effect in the signal ratio in the repeat runs, not every such curve was filed as active; the % refers to the signal ratio); conditions: HEK293T FXR-UAS-bla, beta-lactamase ratio, CDCA-stimulated, 16 h; series mostly up to 62.6 µM
Method in brief: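 Beta-lactamase reporter under UAS control in HEK 293T cells; compound exposure 16 h at 37 °C in the presence of chenodeoxycholic acid (50 uM final); signal from B/G FRET substrate after 2 h at room temperature.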

[6] = qHTS assay to identify small molecule agonists of the farnesoid-X-receptor (FXR) signaling pathway - cell viability counter screen (AID 743218); conditions: FXR-bla HEK293T viability, CellTiter-Glo luminescence, 16 h; series mostly up to 62.6 µM; also: nearly all actives have a fitted effect of over 45% in size; also: potency is read from the fitted curve at half-maximal effect
Method in brief: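 In GeneBLAzer FXR-UAS-bla HEK 293T cells, compounds act for 16 h at 37 C. Cell viability is then scored in the reporter wells by CellTiter-Glo, 30 min at RT, luminescence.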

[7] = target: Bile acid receptor (Homo sapiens) (UniProt Q96RI1); assay: qHTS assay to identify small molecule agonists of the farnesoid-X-receptor (FXR) signaling pathway (AID 743220; active = well fitted activation curve with a large enough effect in the signal ratio in the repeat runs, not every such curve was filed as active; the % refers to the signal ratio); conditions: HEK293T FXR-UAS-bla, beta-lactamase FRET ratio, 16 h; series mostly up to 62.6 µM
Method in brief: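 Beta-lactamase reporter under UAS control in GeneBLAzer FXR HEK 293T cells (5000/well) measured with LiveBLAzer FRET substrate after 2 h at room temperature. Compound exposure lasted 16 h at 37C.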

[8] = qHTS assay to identify small molecule antagonists of the farnesoid-X-receptor (FXR) signaling pathway - cell viability counter screen (AID 743221; active = well fitted cell-killing curve with a large enough effect in the repeat runs, not every such curve was filed as active; also: nearly all actives have a fitted effect of over 50% in size; also: potency is read from the fitted curve at half-maximal effect); conditions: FXR-bla HEK293T viability, CellTiter-Glo luminescence, 16 h; series mostly up to 62.6 µM
Method in brief: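 Quantitative HTS of the Tox21 10K library run in parallel with the beta-lactamase reporter read. HEK 293T cells carrying a UAS-driven bla reporter got compound and 50 uM CDCA (final) for 16 h; ATP-based luminescence followed.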

[9] = target: Vitamin D3 receptor (Homo sapiens) (UniProt P11473); assay: qHTS assay to identify small molecule agonists of the vitamin D receptor (VDR) signaling pathway (AID 743222; calls by dose curve); conditions: HEK293T VDR-UAS-bla, beta-lactamase FRET ratio, 16 h; series mostly up to 63.5 µM
Method in brief: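 Agonist activity measured in VDR-bla reporter cells. Exposure 16 h, 37C, 5% CO2; detection by B/G FRET substrate, 2 h RT.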

[10] = target: Vitamin D3 receptor (Homo sapiens) (UniProt P11473); assay: qHTS assay to identify small molecule antagonists of the vitamin D receptor (VDR) signaling pathway (AID 743223; active = well fitted inhibition curve with a large enough effect in the signal ratio in the repeat runs, not every such curve was filed as active; the % refers to the signal ratio); conditions: VDR-UAS-bla HEK293T, beta-lactamase FRET ratio, 16 h; series mostly up to 61 µM
Method in brief: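 Fluorescence from LiveBLAzer B/G FRET substrate, read after 2 h at room temperature, reflects beta-lactamase reporter activity in VDR-bla cells treated 16 h at 37C with compounds and agonist 1alpha,25-dihydroxyvitamin D3 (3 nM final).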

Measured: Potency

Sequence of Bile acid receptor (Homo sapiens) (Q96RI1 whole entry, looked up): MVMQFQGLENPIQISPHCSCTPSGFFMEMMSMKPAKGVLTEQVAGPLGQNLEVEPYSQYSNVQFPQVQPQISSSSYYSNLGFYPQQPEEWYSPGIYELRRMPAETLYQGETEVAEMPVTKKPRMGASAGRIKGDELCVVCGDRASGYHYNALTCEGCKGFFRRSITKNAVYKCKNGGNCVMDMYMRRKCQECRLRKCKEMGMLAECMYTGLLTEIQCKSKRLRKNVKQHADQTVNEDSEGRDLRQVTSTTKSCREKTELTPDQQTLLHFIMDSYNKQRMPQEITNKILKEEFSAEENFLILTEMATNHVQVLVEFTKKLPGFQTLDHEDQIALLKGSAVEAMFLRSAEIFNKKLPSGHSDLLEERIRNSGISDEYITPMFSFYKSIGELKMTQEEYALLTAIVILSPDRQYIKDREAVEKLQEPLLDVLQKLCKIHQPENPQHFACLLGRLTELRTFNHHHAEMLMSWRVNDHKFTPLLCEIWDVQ
Sequence of Vitamin D3 receptor (Homo sapiens) (P11473 whole entry, looked up): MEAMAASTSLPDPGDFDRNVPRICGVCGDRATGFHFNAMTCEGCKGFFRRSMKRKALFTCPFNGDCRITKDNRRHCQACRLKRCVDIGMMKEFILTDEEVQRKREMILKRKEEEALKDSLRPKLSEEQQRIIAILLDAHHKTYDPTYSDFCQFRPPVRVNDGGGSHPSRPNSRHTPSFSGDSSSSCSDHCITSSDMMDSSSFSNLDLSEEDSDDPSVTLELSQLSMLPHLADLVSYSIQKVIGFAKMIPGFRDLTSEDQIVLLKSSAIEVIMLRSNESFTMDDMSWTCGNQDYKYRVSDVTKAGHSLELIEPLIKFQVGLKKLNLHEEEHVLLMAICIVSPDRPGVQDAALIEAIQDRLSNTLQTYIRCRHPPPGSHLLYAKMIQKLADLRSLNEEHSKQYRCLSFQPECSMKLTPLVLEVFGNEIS
Sequence of Peroxisome proliferator-activated receptor delta (Homo sapiens) (Q03181 whole entry, looked up): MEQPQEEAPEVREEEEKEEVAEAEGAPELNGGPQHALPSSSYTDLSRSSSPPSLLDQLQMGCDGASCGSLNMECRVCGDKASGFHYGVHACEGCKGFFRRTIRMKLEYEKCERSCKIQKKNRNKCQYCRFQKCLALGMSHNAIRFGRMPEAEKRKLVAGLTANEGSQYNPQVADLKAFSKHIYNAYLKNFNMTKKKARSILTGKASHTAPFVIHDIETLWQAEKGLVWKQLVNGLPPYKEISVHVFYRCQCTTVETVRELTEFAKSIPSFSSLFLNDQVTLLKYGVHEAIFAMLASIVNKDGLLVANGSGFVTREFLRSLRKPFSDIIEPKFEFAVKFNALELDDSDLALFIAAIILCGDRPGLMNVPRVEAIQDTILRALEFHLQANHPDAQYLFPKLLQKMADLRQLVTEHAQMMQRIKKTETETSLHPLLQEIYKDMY

CC1(C)C(=O)N(Br)C(=O)N1Br
not listed: [9] | [10]
inactive: all other assays above

C=C(C)C(=O)OCCC[Si](Cl)(Cl)Cl
not listed: [5] | [6] | [7]
inactive: all other assays above

ClC/C=C\CCl
not listed: [5] | [6] | [7]
inactive: all other assays above

CCCCCCCC/C=C\CCCCCCCC(=O)OCCOC(=O)CCCCCCC/C=C\CCCCCCCC
not listed: [6] | [9]
inactive: all other assays above

SCCCCCCCCS
inactive: all assays above

O=Cc1ccc(F)cc1
not listed: [9] | [10]
inactive: all other assays above

Nc1cc(Cl)c([N+](=O)[O-])cc1O
not listed: [7]
inactive: all other assays above

NC(=O)c1ccccc1N
not listed: [5] | [7]
inactive: all other assays above

CNC(=O)c1cc(Oc2ccc(NC(=O)Nc3ccc(Cl)c(C(F)(F)F)c3)cc2)ccn1
active: [1] 15 µM | [3] 10.6 µM | [6] 21.1 µM | [8] 29.8 µM
inactive: [2] | [7]

CN1CCN(C2Cc3ccccc3Sc3ccc(Cl)cc32)CC1 (centres undefined)
inactive: [2] | [7] | [10]
active: [1] 26.6 µM | [6] 26.6 µM | [8] 29.8 µM

O=S(=O)(O)CCCN1CCOCC1
not listed: [4] | [5] | [7]
inactive: all other assays above

Cc1cc2c(C(C)C)c(O)c(O)c(C=O)c2c(O)c1-c1c(C)cc2c(C(C)C)c(O)c(O)c(C=O)c2c1O
active: [1] 9.44 µM | [3] 11.9 µM | [4] 18.8 µM | [6] 10.6 µM | [8] 16.8 µM

O[C@@H](c1cc(C(F)(F)F)nc2c(C(F)(F)F)cccc12)[C@H]1CCCCN1
active: [1] 10.6 µM | [3] 8.41 µM | [4] 13.3 µM | [6] 13.3 µM | [8] 26.6 µM
inactive: [7]

CCN(CC)c1ccc(N)cc1
inactive: [5]
active: [1] 44.8 µM | [3] 31.7 µM

C=CC(C)(CCC=C(C)C)OC(=O)/C=C/c1ccccc1 (centres undefined)
not listed: [3] | [4] | [9]
inactive: all other assays above

CO[C@H]1C=CO[C@@]2(C)Oc3c(C)c(O)c4c(O)c(cc(O)c4c3C2=O)NC(=O)/C(C)=C\C=C/[C@H](C)[C@H](O)[C@@H](C)[C@@H](O)[C@@H](C)[C@H](OC(C)=O)[C@@H]1C
inactive: [1] | [2] | [8] | [10]

CC(C(O)c1ccccc1)N(C)CCOC(c1ccccc1)c1ccccc1 (centres undefined)
inactive: [4] | [7] | [9] | [10]
active: [1] 29.8 µM | [3] 33.5 µM | [6] 15 µM

CCCCCCCCCCCCCCNCCO
inactive: [1] | [2] | [4] | [6] | [8] | [10]

CCC1(c2cnc[nH]2)Cc2ccccc2C1
inactive: [1] | [2] | [3] | [6] | [8] | [10]

CCCCN(CCCC)CCC(O)c1cc2c(Cl)cc(Cl)cc2c2cc(C(F)(F)F)ccc12 (centres undefined)
inactive: [2] | [4] | [7] | [9] | [10]
active: [1] 33.5 µM | [6] 29.8 µM

CCN(CC)CCOc1ccc(C(O)(Cc2ccc(Cl)cc2)c2ccc(C)cc2)cc1 (centres undefined)
active: [1] 10.6 µM | [3] 13.3 µM | [4] 29.8 µM | [6] 13.3 µM | [8] 29.8 µM
inactive: [7]

CCN=c1cc2oc3cc(NCC)c(C)cc3c(-c3ccccc3C(=O)OCC)c-2cc1C
inactive: [2] | [7]
active: [1] 48.8 µM and 27.5 µM | [3] 38.8 µM and 24.5 µM | [6] 48.8 µM and 38.9 µM | [8] 54.7 µM and 54.9 µM

O=C(O)Cc1ccc(OCCNC[C@H](O)c2ccccc2)cc1
not listed: [2] | [4] | [9]
inactive: all other assays above

O=C1OC(=O)c2cccc3cccc1c23
inactive: [1] | [2] | [4] | [6] | [8]
